A short description of experiment [1]: Quantitative High-Throughput drug screen in 47 multiple myeloma cell lines against the NCATS MIPE library collection: FR4_PLB cell viability assay (AID 1918924; further: nearly all actives have a fitted effect of over 35% in size). In a few lines:
(§1)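 Myeloma cells (500 per well) were exposed to MIPE 4.0 compounds by pin transfer and incubated 48 hours at 37C, 5% CO2. Viability was read as ATP by CellTiter-Glo luminescence, normalised to DMSO (100%) and media-only (0%) wells.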

A short description of experiment [2]: Quantitative High-Throughput drug screen in 47 multiple myeloma cell lines against the NCATS MIPE library collection: EJM_DSMZ cell viability assay (AID 1918926; further: nearly all actives have a fitted effect of over 30% in size). In a few lines:
(§2)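 Inhibition of cell viability is measured here. Each line was plated at 500 cells per well, treated with MIPE 4.0 drugs, kept 48 hours at 37C, then assayed for ATP content by CellTiter-Glo luminescence.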

A short description of experiment [3]: Quantitative High-Throughput drug screen in 47 multiple myeloma cell lines against the NCATS MIPE library collection: Karpas620_DSMZ cell viability assay (AID 1918959). Further: nearly all actives have a fitted effect of over 30% in size. In a few lines: as §1
The nature of experiment [4]: Quantitative High-Throughput drug screen in 47 multiple myeloma cell lines against the NCATS MIPE library collection: KMM1_JCRB cell viability assay (AID 1918960). Further: nearly all actives have a fitted effect of over 30% in size. In a few lines:
(§3)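 Cell viability inhibition in this qHTS is measured via ATP content (CellTiter-Glo) after 48 h drug exposure at 37 °C. Wells hold 500 cells; DMSO-treated wells define 100% and medium-only wells 0%.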

A short description of experiment [5]: Quantitative High-Throughput drug screen in 47 multiple myeloma cell lines against the NCATS MIPE library collection: ARP1_JJKsccF8 cell viability assay (AID 1918928; further: nearly all actives have a fitted effect of over 40% in size). In a few lines:
as §3

Experiment [6] in a line: Quantitative High-Throughput drug screen in 47 multiple myeloma cell lines against the NCATS MIPE library collection: ARD_JJKsccE7 cell viability assay (AID 1918929). In a few lines:
as §2

Experiment [7] can be described thus: Quantitative High-Throughput drug screen in 47 multiple myeloma cell lines against the NCATS MIPE library collection: AMO1_DSMZ cell viability assay (AID 1918927; further: nearly all actives have a fitted effect of over 30% in size). In a few lines: as §2
A short description of experiment [8]: Quantitative High-Throughput drug screen in 47 multiple myeloma cell lines against the NCATS MIPE library collection: Karpas417_ECACC cell viability assay (AID 1918961). To be noted: Karpas417 myeloma viability, CellTiter-Glo ATP luminescence, 48 h; viability (% of DMSO): at 45.8 µM (top of the series). In a few lines:
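CellTiter-Glo ATP luminescence gave viability after 48 h compound treatment at 37C of 500 multiple myeloma cells per well. Normalisation used DMSO-only wells as 100% and media-only wells as 0% viability; primary qHTS of approved and investigational drugs.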
On the technique in general: Cellular ATP, detected with luciferase, serves as a proxy for viable cell number.

Experiment [9] in a line: Quantitative High-Throughput drug screen in 47 multiple myeloma cell lines against the NCATS MIPE library collection: Delta47_JCRB cell viability assay (AID 1918925; further: nearly all actives have a fitted effect of over 45% in size). In a few lines:
as §2

Structures are written as SMILES. Results filed as inconclusive are left out. The source made the active and inactive calls. The call rests on the fitted dose curve; in most records, active means well fitted cell-killing curve with a large enough effect; inconclusive means small, poorly fitted or top-dose-only effect, or effect the other way; inactive means no such curve, though single readings can be large or run the other way.
Potency means the concentration at half of the fitted maximal effect.

Take `C[C@]12C=CC(=O)C=C1CC[C@@H]1[C@@H]2[C@@H](O)C[C@@]2(C)[C@@H]1CC[C@]2(O)C(=O)CO`: the Potency result in experiment [1], in [2] and in experiment [3] was “inactive” each time. The Potency in experiment [4] is 0.209 µM (active).
With `CO[C@H]1/C=C\O[C@@]2(C)Oc3c(C)c(O)c4c(O)c(c(C=NN5CCN(C6CCCC6)CC5)c(O)c4c3C2=O)NC(=O)C(C)=CC=C[C@H](C)[C@H](O)[C@@H](C)[C@@H](O)[C@@H](C)[C@H](OC(C)=O)[C@H]1C`, the Potency in experiment [1] was 0.372 µM (active); in [2], 0.833 µM (active); in experiment [5], 10.5 µM (active); in [6], 1.05 µM (active); in [3], 0.264 µM (active).
On to `Cn1c(=O)c(Oc2ccc(F)cc2F)cc2cnc(NC3CCOCC3)nc21`, for which the Potency entry in [1], in experiment [2] and in [3] was “inactive” in each case. The Potency in [6] was 0.0074 µM (active).
Take `Cc1ccc(C2=Nc3ccc(Cl)cc3OC2)cc1`: the Potency was 4.69 µM (active) in experiment [1], 1.18 µM (active) in experiment [7] and 3.32 µM (active) in experiment [4]. Moreover, the Potency entry in experiment [2] and in experiment [3] was “inactive” in each case.
On to `CO[C@H]1O[C@@H]2O[C@@]3(C)CC[C@@H]4[C@@H](C)CC[C@@H]([C@H]1C)[C@@]24OO3`, for which, in experiment [1], the Potency result is “inactive”. Besides, the Potency in [2] is 1.48 µM (active); in experiment [7] it was 1.87 µM (active); in experiment [5], 16.6 µM (active); in experiment [4] it was 1.32 µM (active).
Take `COc1cc2nccc(Oc3ccc(NC(=O)Nc4ccc(F)cc4F)c(F)c3)c2cc1OC`: the Potency entry in [1], in experiment [7], in experiment [5], in experiment [6], in experiment [3] and in experiment [4] was “inactive” in each case.
For `C#CCN(C)CC1=Cc2ccccc2Oc2ccccc21`, the Potency entry in [1], in experiment [2], in experiment [5], in experiment [3] and in experiment [4] was “inactive” in each case.
Take `CN[C@@H]1[C@@H](O)[C@@H](O[C@@H]2[C@@H](O)[C@H](O[C@H]3O[C@H](CN)[C@@H](O)[C@H](O)[C@@H]3O)[C@@H](N)C[C@@H]2NC(=O)[C@@H](O)CN)OC[C@]1(C)O`: the Potency entry in [1], in experiment [2], in [7], in [6], in experiment [4] and in experiment [8] was “inactive” throughout.
Turning to `OC[C@H]1O[C@@H](OCCc2ccc(O)cc2)[C@H](O)[C@@H](O)[C@H]1O`, the Potency result in [1], in experiment [2], in [7], in experiment [3] and in experiment [4] was “inactive” throughout.
Take `CN(C)N=Nc1nc[nH]c1C(N)=O`: the Potency entry in [1], in experiment [2] and in experiment [7] was “inactive” in each case. Moreover, the Potency was 0.187 µM (active) in experiment [6] and 0.935 µM (active) in experiment [4].
On to `CC(C)[C@H](O)C(=O)N[C@@H](C)C(=O)N[C@@H]1C(=O)N(C)CCc2ccccc21`, for which the Potency result in [1], in experiment [7], in experiment [5], in experiment [6], in experiment [3] and in experiment [4] was “inactive” in each case. Besides, the Potency in [8] was 0.0021 µM (active).
In the case of `COc1ccnc(CS(=O)c2nc3ccc(OC(F)F)cc3[nH]2)c1OC` (stereo not given), the Potency result in [1], in [2], in experiment [7], in experiment [5] and in [4] was “inactive” each time. Further, the Potency in experiment [3] was 29.6 µM (active).
On to `Oc1cc(O)cc(C=Cc2ccc(O)c(O)c2)c1`, for which the Potency in experiment [9] was 4.69 µM (active); in experiment [2], 20.9 µM (active); in experiment [7] it was 11.8 µM (active); in [6], 9.35 µM (active); in experiment [4], 13.2 µM (active).
`COc1nccc(-c2c(-c3ccc(F)cc3)ncn2C2CCC(O)CC2)n1` (stereo not given): the Potency result in experiment [1], in [3] and in [4] was “inactive” each time. Also, the Potency is 0.0083 µM (active) in experiment [6] and 4.69 µM (active) in [8].
In the case of `O=C(CC12CC3CC(CC(C3)C1)C2)Nc1cccc2nc(NCCNCCO)ccc12`, the Potency was 2.64 µM (active) in [9]; 11.8 µM (active) in experiment [2]; 20.9 µM (active) in [7]; 18.7 µM (active) in [6]; 1.48 µM (active) in experiment [8].
As for `CCC(=C(CC)c1ccc(O)cc1)c1ccc(O)cc1`, the Potency was 8.33 µM (active) in experiment [1], 18.7 µM (active) in [5], 16.6 µM (active) in [3] and 18.7 µM (active) in [4].
With `CC(C)C[C@H](NC(=O)c1cc2ccccc2s1)C(=O)N1CCN(C(=O)[C@H](CO)NS(=O)(=O)c2ccc(Cl)cc2Cl)CC1`, the results for the Potency in experiment [9] and in experiment [2] were 26.4 µM (active) and 18.7 µM (active), respectively.
For `CC[C@H](C)n1cc(C)c2c(C(=O)NCc3c(C)cc(C)[nH]c3=O)cc(-c3ccc(N4CCNCC4)nc3)cc21`, the Potency in experiment [9] and in experiment [2] was 20.9 µM (active) in each case. Also, the Potency entry in [7], in experiment [3] and in [4] was “inactive” in each case.
As for `COc1cc2nc(-c3cc(F)ccc3O)nc(N[C@@H]3CNC[C@@H]3C(C)(C)O)c2cc1OC`, the Potency in experiment [9] is 2.64 µM (active); in experiment [2] it was 11.8 µM (active); in experiment [7] it was 6.62 µM (active); in experiment [5] it was 10.5 µM (active); in [6], 6.62 µM (active); in experiment [3], 6.62 µM (active). The values for the Potency in experiment [4] and in experiment [8] were 4.18 µM (active) and 0.118 µM (active), respectively.
In the case of `CCC[C@@H](NC(=O)[C@@H]1[C@H]2CCC[C@@H]2CN1C(=O)[C@@H](NC(=O)[C@@H](NC(=O)c1cnccn1)C1CCCCC1)C(C)(C)C)C(=O)C(=O)NC1CC1`, the Potency is 14.8 µM (active) in [9], 18.7 µM (active) in experiment [7] and 18.7 µM (active) in [3]. Further, the Potency result in [2] is “inactive”.
On to `CC(C)n1c(C=C[C@H](O)C[C@H](O)CC(=O)O)c(-c2ccc(F)cc2)c2ccccc21`, for which the results for the Potency in experiment [9], in [7] and in [6] were 18.7 µM (active), 16.6 µM (active) and 9.35 µM (active), respectively. Also, the Potency result in [2] is “inactive”.
`Cc1cccc(Nc2nc(N[C@@H]3CCCC[C@H]3N)ncc2C(N)=O)c1`: the Potency was 0.187 µM (active) in [9]; 20.9 µM (active) in experiment [2]; 20.9 µM (active) in experiment [7]; 16.6 µM (active) in experiment [5]; 20.9 µM (active) in experiment [6]; 16.6 µM (active) in experiment [4]. The Potency in experiment [8] was 3.72 µM (active).
For the molecule `CC(=O)N1CCN(c2ccc(OCc3nn(C)c(C)c3-c3cccc4c(CCCOc5cc(C)c(Cl)c(C)c5)c(C(=O)O)n(Cc5cccnc5)c34)cc2)CC1`, the Potency in experiment [9] is 4.69 µM (active); in [2] it was 20.9 µM (active); in [7], 6.62 µM (active).
Regarding `CCOC(=O)[C@H]1O[C@H]1C(=O)N[C@@H](CC(C)C)C(=O)NCCC(C)C`, the Potency entry in experiment [9], in [2], in experiment [7], in experiment [6] and in experiment [4] was “inactive” each time.
As for `OC[C@H]1O[C@@H](O[C@H]2[C@@H](O)[C@@](O)(CO)O[C@@H]2CO)[C@H](O)[C@@H](O)[C@@H]1O`, the Potency entry in experiment [9], in [2], in experiment [7], in [5], in experiment [6] and in [3] was “inactive” throughout. Besides, the Potency entry in experiment [4] and in experiment [8] was “inactive” each time.
Turning to `CO[C@H]1C=CO[C@@]2(C)Oc3c(C)c(O)c4c(O)c(c(C=NN5CCN(C)CC5)c(O)c4c3C2=O)NC(=O)C(C)=CC=C[C@H](C)[C@H](O)[C@@H](C)[C@@H](O)[C@@H](C)[C@H](OC(C)=O)[C@H]1C`, the Potency result in [1], in [3] and in experiment [4] was “inactive” throughout. In experiment [7], the Potency was 5.98 µM (active).
Turning to `C[C@]12CC[C@@H]3c4ccc(O)cc4CC[C@H]3[C@H]1[C@@H](O)[C@@H](O)[C@H]2O`, the Potency result in experiment [1], in experiment [3] and in [4] was “inactive” throughout.
In the case of `COc1cc(C=CC(=O)O)ccc1O`, the Potency result in experiment [9], in [2], in experiment [7], in experiment [6], in experiment [3] and in [4] was “inactive” throughout. Besides, the Potency in experiment [8] was 0.0042 µM (active).
For `Cc1ccc(NC(=O)Nc2cc(C(F)(F)F)ccc2F)cc1Nc1ccc2c(c1)NC(=O)C2=Cc1ccc[nH]1`, the Potency in [9] was 4.69 µM (active); in experiment [2], 26.4 µM (active); in experiment [7] it was 4.18 µM (active); in [6], 3.32 µM (active); in experiment [3], 5.26 µM (active); in [4], 5.9 µM (active). For the same molecule, the Potency in experiment [8] was 2.09 µM (active).
Regarding `CC(C)(F)C[C@H](N[C@@H](c1ccc(-c2ccc(S(C)(=O)=O)cc2)cc1)C(F)(F)F)C(=O)NC1(C#N)CC1`, the Potency result in experiment [9], in experiment [2], in experiment [7], in experiment [5] and in [6] was “inactive” in each case.
As to `COc1cc2c(cc1OC)CC(=O)N(CCCN(C)C[C@H]1Cc3cc(OC)c(OC)cc31)CC2`, the Potency entry in experiment [1] and in [5] was “inactive” throughout. Besides, the Potency in experiment [6] was 16.6 µM (active).
For `Cc1nc(NC(=O)N2CCC[C@@H]2C(N)=O)sc1-c1csc(C(C)(C)C)n1`, the Potency is 3.32 µM (active) in [9]; 8.33 µM (active) in [2]; 5.26 µM (active) in experiment [7]; 6.62 µM (active) in experiment [5]; 0.372 µM (active) in experiment [6]; 14.8 µM (active) in experiment [3]. Moreover, the Potency in [4] and in [8] was 1.05 µM (active) each time.

(Values after PubChem BioAssay (NCATS).)
